Laboratory results published in PubChem BioAssay AID1159580 (chemical genetic matrix, 2015).
Several values for one entry are separate records, joined by “and”; a condition that tells them apart may be missing. Equal values may be shown once. Out of some 5,500 compounds screened, about 2,000 (36%) were called active. Another 18% or so got no clear call; they are omitted. Rule as the data show it: active = normalized growth mostly below about 0.91 (no sharp cut-off); inconclusive = no clear call, values can overlap the other calls; inactive = mostly above about 0.92. The list shows a part of the results.

Assay: chemical genetic growth profiling, strain panel (AID 1159580);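 also: tested at 20 µM; growth read once vehicle control cultures reached saturation at 30 °C; 1 = growth at the plate median or of vehicle wells; lower values mean less growth of the strain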
Details: S. cerevisiae deletion strains, growth OD

Measured: normalized growth

C[C@@H]1CC[C@@]2(OC1)OC1C(O)C3C4CC[C@H]5C[C@H](O[C@@H]6O[C@H](CO)[C@H](O[C@@H]7O[C@H](CO)[C@@H](O)[C@H](O[C@@H]8OC[C@@H](O)[C@H](O)[C@H]8O)[C@H]7O[C@@H]7O[C@H](CO)[C@H](O)[C@H](O[C@@H]8O[C@H](CO)[C@@H](O)[C@H](O)[C@H]8O)[C@H]7O)[C@H](O)[C@H]6O)[C@H](O)C[C@]5(C)C4CC[C@]3(C)C1[C@@H]2C (stereo partly specified)
inactive: locus YAL021C, strain ccr4, active compounds read low 0.988 | locus YAL026C, strain drs2, active compounds read low 1.01 | locus YAL030W, strain snc1, active compounds read low 1.02 | locus YBL061C, strain skt5, active compounds read low 1.01 | locus YBR009C, strain hhf1, active compounds read low 0.942 | locus YBR023C, strain chs3, active compounds read low 1.01 | locus YBR171W, strain sec66, active compounds read low 0.986 | locus YBR231C, strain swc5, active compounds read low 0.99 | locus YBR279W, strain paf1, active compounds read low 1.02 | locus YCL011C, strain gbp2, active compounds read low 0.986 | locus YCL016C, strain dcc1, active compounds read low 0.995 | locus YCL061C, strain MRC1, active compounds read low 0.999 | locus YCL069W, strain vba3, active compounds read low 1.02 | locus YCR088W, strain abp1, active compounds read low 1.01 | locus YDL005C, strain med2, active compounds read low 1.06 | locus YDL040C, strain nat1, active compounds read low 1.02 | locus YDR001C, strain nth1, active compounds read low 1.02 | locus YDR069C, strain doa4, active compounds read low 1.03 | locus YDR297W, strain sur2, active compounds read low 1.02 | locus YDR334W, strain swr1, active compounds read low 1.02 | locus YDR392W, strain spt3, active compounds read low 0.919 | locus YEL003W, strain gim4, active compounds read low 1 | locus YEL037C, strain rad23, active compounds read low 1.02 | locus YEL061C, strain CIN8 (second series), active compounds read low 0.999 | locus YER015W, strain faa2, active compounds read low 1.02 | locus YER016W, strain bim1, active compounds read low 0.977 | locus YER155C, strain BEM2 (second series), active compounds read low 1.01 | locus YFR010W, strain ubp6, active compounds read low 1.01 | locus YGL173C, strain kem1, active compounds read low 1 | locus YGL227W, strain vid30, active compounds read low 1.03 | locus YGL253W, strain hxk2, active compounds read low 1.02 | locus YHR013C, strain ard1, active compounds read low 1.03 | locus YHR027C, strain rpn1, active compounds read low 1.02 | locus YHR142W, strain chs7, active compounds read low 0.876 | locus YJL092W, strain hpr5, active compounds read low 1.01 | locus YJL095W, strain BCK1 (second series), active compounds read low 1.01 | locus YJL115W, strain asf1, active compounds read low 1.03 | locus YJL129C, strain trk1, active compounds read low 0.944 | locus YJL154C, strain vps35, active compounds read low 1.01 | locus YJL164C, strain tpk1, active compounds read low 0.933 | locus YJL166W, strain qcr8, active compounds read low 0.969
active: locus YAL013W, strain DEP1, active compounds read low 0.0526 | locus YBR021W, strain FUR4, active compounds read low 0.0876 | locus YBR229C, strain ROT2, active compounds read low 0.0499 | locus YCL029C, strain bik1, active compounds read low 0.0554 | locus YDL035C, strain GPR1, active compounds read low 0.0509 | locus YDL074C, strain BRE1, active compounds read low 0.0891 | locus YDL101C, strain DUN1, active compounds read low 0.0606 | locus YDL185W, strain tfp1, active compounds read low 0.0577 | locus YDL192W, strain arf1, active compounds read low 0.0632 | locus YDR101C, strain arx1, active compounds read low 0.0567 | locus YDR137W, strain rgp1, active compounds read low 0.509 | locus YDR150W, strain NUM1, active compounds read low 0.0485 | locus YDR159W, strain sac3, active compounds read low 0.84 | locus YDR162C, strain NBP2, active compounds read low 0.0515 | locus YDR195W, strain ref2 0.61 | locus YDR318W, strain mcm21, active compounds read low 0.0561 | locus YDR335W, strain msn5, active compounds read low 0.907 | locus YDR388W, active compounds read low 0.0552 | locus YDR502C, strain sam2, active compounds read low 0.0624 | locus YER110C, active compounds read low 0.0702 | locus YER111C, strain swi4, active compounds read low 0.642 | locus YER155C, strain BEM2, active compounds read low 0.0639 | locus YER167W, strain BCK2, active compounds read low 0.0533 | locus YGL078C, strain dbp3, active compounds read low 0.0574 | locus YGL086W, strain mad1, active compounds read low 0.0591 | locus YGL167C, strain pmr1, active compounds read low 0.749 | locus YGL240W, strain doc1, active compounds read low 0.846 | locus YGL248W, strain PDE1, active compounds read low 0.0484 | locus YGR078C, strain PAC10, active compounds read low 0.0519 | locus YGR135W, strain pre9, active compounds read low 0.0583 | locus YGR252W, strain gcn5, active compounds read low 0.173 | locus YHR030C, strain SLT2, active compounds read low 0.0897 | locus YHR079C, strain IRE1 (second series), active compounds read low 0.0526 | locus YHR079C, strain IRE1, active compounds read low 0.12 | locus YHR094C, strain hxt1, active compounds read low 0.0539 | locus YHR129C, strain ARP1, active compounds read low 0.0547 | locus YHR200W, strain rpn10, active compounds read low 0.0577 | locus YIL066C, strain RNR3, active compounds read low 0.0505 | locus YIL073C, strain SPO22, active compounds read low 0.119 | locus YIL125W, strain kgd1, active compounds read low 0.0532 | locus YIR030C, strain dcg1, active compounds read low 0.054 | locus YJL095W, strain BCK1, active compounds read low 0.059 and 0.105 | locus YJL134W, strain LCB3, active compounds read low 0.0488 | locus YJL168C, strain set2, active compounds read low 0.0534 | locus YJL187C, strain SWE1 (second series), active compounds read low 0.0518
